# Measurements reported in PubChem BioAssay AID631 (The Scripps Research Institute Molecular Screening Center, 2007).
# The campaign covered roughly 200,000 compounds. About 810 (0.41%) were called active. This excerpt belongs to a sample that is enriched for actives. A number with no mark means an inactive call. No stated cut-off is given here; in the data, active means activation above about 19%; inactive means the rest.
# Target: Peroxisome proliferator-activated receptor gamma (Homo sapiens) (UniProt P37231)
# Sequence (P37231 whole entry, looked up): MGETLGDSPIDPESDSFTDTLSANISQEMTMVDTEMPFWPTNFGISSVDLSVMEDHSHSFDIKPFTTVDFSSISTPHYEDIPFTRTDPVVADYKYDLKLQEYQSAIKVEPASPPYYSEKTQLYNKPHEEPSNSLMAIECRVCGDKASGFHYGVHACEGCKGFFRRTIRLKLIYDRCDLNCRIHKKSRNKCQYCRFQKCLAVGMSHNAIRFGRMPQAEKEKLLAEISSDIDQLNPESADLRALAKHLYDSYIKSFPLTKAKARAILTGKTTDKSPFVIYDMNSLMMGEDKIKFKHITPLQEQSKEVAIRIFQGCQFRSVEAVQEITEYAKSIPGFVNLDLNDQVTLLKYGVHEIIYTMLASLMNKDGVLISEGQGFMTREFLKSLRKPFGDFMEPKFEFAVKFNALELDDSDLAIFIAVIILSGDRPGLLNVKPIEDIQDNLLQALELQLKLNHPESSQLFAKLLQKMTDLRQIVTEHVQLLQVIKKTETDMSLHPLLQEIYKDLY
# Assay: PPARgamma agonists recruiting SRC-1 coactivator, primary screen, biochemical (AID 631);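 further: 0% = DMSO and 100% = reference agonist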
# Conditions: PPARgamma-SRC-1 coactivator recruitment biochemical assay; at 8 µM; stronger effect = higher value
row,Structure (SMILES),activation
1,S=C(NN=C1CCN(Cc2ccccc2)CC1)NC1CCCCC1,-1.7%
2,CCOc1cc(C2C(C(=O)OC(C)C)=C(C)NC3=C2C(=O)CCC3)cc([N+](=O)[O-])c1O (configuration not stated),-1%
3,O=C(Nc1ccccc1Cl)c1ccccc1S(=O)(=O)c1ccccc1[N+](=O)[O-],2.9%
4,COC(=O)NNC1=CC(=O)CC(C)(C)C1,5.4%
5,Cc1ccc2nc(-c3cccc(Br)c3)cc(C(=O)Nn3cnnc3)c2c1,-0.9%
6,Cn1c(=O)cc(SCC(=O)N2CCN(C(=O)c3ccco3)CC2)c2ccccc21,49.4% (active)
7,CN(C)/C(=N\OC(=O)c1ccccc1)c1nonc1N,2.5%
8,COc1cccc2c1CCC(NC(C)=O)C2=O (configuration not stated),0.5%
9,Cn1c(CO)cnc1SCc1ccccc1,6.4%
10,C=C(C)CNC(=S)N/N=C/c1ccccc1OCC(=O)O,4.6%
11,Cc1ccc(-c2ccc(/C=C(\C#N)C(N)=S)o2)c([N+](=O)[O-])c1,22.9% (active)
12,Clc1ccc(N/N=C/c2cccs2)nn1,4.4%
13,Cc1n[nH]c(=O)nc1N/N=C/c1cccs1,22.1% (active)
14,CCc1nnc(NC(=O)c2cccs2)s1,1.3%
15,Cc1ccccc1-c1n[nH]c(=S)n1C,3.3%
16,O=C(Oc1ccc([N+](=O)[O-])cc1)c1ccc(Cl)c(S(=O)(=O)N2CCCCC2)c1,-9.6%
17,C=CCNC(=O)CSc1nc2sc(C)c(C)c2c(=O)[nH]1,1.1%
18,NC(=O)CSc1oc(-c2cccs2)nc1S(=O)(=O)c1ccccc1,20.3% (active)
19,Cc1ccc(OCC(=O)Nc2ccc(S(=O)(=O)Nc3ccccn3)cc2)cc1,2.2%
20,CC(Sc1nncn1C)C(=O)Nc1cc(C(F)(F)F)ccc1N1CCOCC1 (configuration not stated),-2.1%
21,COC(=O)c1ccc(S(=O)(=O)c2ccc(C(=O)OC)s2)s1,26.8% (active)

row,Structure (SMILES),activation
1,O=C(Nn1cnc2ccccc2c1=O)c1ccccc1,12.8%
2,CC(C)C(NC(=O)C1CCC(C(C)(C)C)CC1)C(=O)NCCCN1CCCCC1 (configuration not stated),13.2%
3,CCn1c(=O)cc(SCC(=O)NCc2ccc3c(c2)OCO3)c2ccccc21,21.9% (active)
4,CCN(CCCNC(=O)CSc1cc(=O)n(C)c2cc(Cl)ccc12)Cc1ccccc1,55.4% (active)
5,c1csc(-c2nnc(COc3ccc4c(c3)OCO4)o2)c1,0.1%
6,Cc1cc(C)cc(C(=O)N(CCc2ccccc2)C2=CC3CCC(C2)N3C)c1 (configuration not stated),-4.8%
7,O=C(O)/C=C\C(=O)Nc1ccc(OCc2ccccc2)cc1,5.5%
8,COc1ccccc1C1/C(=C(/O)c2ccc(C)cc2)C(=O)C(=O)N1Cc1ccco1 (configuration not stated),10.8%
9,CC(C)NC(=O)CSc1ccccc1C(=O)NCc1ccc2c(c1)OCO2,-1.4%
10,CCCn1c(=S)[nH]c2ccc(C(F)(F)F)cc21,7.7%
11,COc1ccc(-c2nnco2)cc1OC,-4%
12,O=C(Cc1cc(=O)[nH][nH]1)N/N=C/c1ccccc1[N+](=O)[O-],1.6%
13,Cc1cccc2nc(CSc3nc4[nH]ncc4c(=O)n3-c3cccc(Cl)c3)cc(=O)n12,3.8%
14,Cc1cccc(OCc2nnc(SCC(=O)N3CCN(C(=O)c4ccco4)CC3)n2C)c1C,5.6%
15,COc1ccc(-n2c(C)cc(C(=O)COC(=O)c3cc(OC)c(OC)cc3NC(=O)c3cccs3)c2C)cc1,8.5%
16,COc1ccc(C2c3[nH]c4ccccc4c3CCN2CCCn2cccn2)cc1C (configuration not stated),-5%
17,COc1cccc(CNC(=O)Cc2csc(Nc3nc(=S)[nH]c4ccccc34)n2)c1,-3.6%
18,CSCCC(=O)N1CCCC(CNC(=O)c2ccccc2Cl)C1 (configuration not stated),6%
19,Cc1ccc(-c2csc(SCC(=O)Nc3cc(C)on3)n2)cc1,-4%
20,CCOC(=O)C1CCN(C(=O)CSc2cc(=O)n(C)c3ccccc23)CC1,49.8% (active)
21,Cc1ccc(OCC(=O)OC(C)CN(C)Cc2ccccc2)cc1 (configuration not stated),5%

row,Structure (SMILES),activation
1,Cc1cccc(-c2ncc(CN3CCC(CO)(CCCc4ccccc4)CC3)cn2)c1,5.8%
2,Cc1cc(C)c2c(c1)cc(C)c1nnc(SCC(=O)Nc3cc(C)on3)n12,22.2% (active)
3,Cc1cn(C)c(=O)n(C)c1=O,3.8%
4,CCOc1cnc(-c2c(-c3ccccc3Cl)noc2C)o1,9.5%
5,CCOc1ccc(CCNC(=O)CSc2cc(=O)n(C)c3ccc(Cl)cc23)cc1OCC,12%
6,O=C1CN(C(=O)COC(=O)c2cnc(Cl)c(Cl)c2)c2ccccc2N1,8.3%
7,CCOC(=O)Cc1csc(SCC(=O)NC(C)C23CC4CC(CC(C4)C2)C3)n1 (configuration not stated),-9%
8,COc1cccc(NC(=S)NCc2ccccn2)c1,2.4%
9,CCCOc1ccc(C2C(C(=O)c3ccc(C)o3)=C(O)C(=O)N2CCCn2ccnc2)cc1 (configuration not stated),25.1% (active)
10,CCOC(=O)c1c(N)nn(C(=O)c2ccccc2)c1-c1ccccc1,3%
11,CCOP(=O)(OCC)C(Nc1ccc([N+](=O)[O-])cc1)c1ccc(Cl)cc1 (configuration not stated),-6.5%
12,O=c1c2sccc2nc(SCc2cc(=O)n3ccccc3n2)n1-c1ccc(Br)cc1,3%
13,O=C(NCCCN1CCN(c2ccc(F)cc2)CC1)Nc1ccc([N+](=O)[O-])cc1,11.9%
14,CCSc1nc(-c2ccc(OC)cc2)cc(-c2ccc(OC)cc2)c1C#N,-1.5%
15,COc1cc(C2C(C(=O)c3ccc(C)o3)=C(O)C(=O)N2CCc2ccccc2)ccc1O (configuration not stated),4.9%
16,Cc1nn(C)c(C(=O)NNC(=S)NC2CCCCC2)c1Cl,-8.4%
17,Cc1ccccc1-c1n[nH]c(=S)n1/N=C/c1ccc(-c2ccccc2Br)o1,32.5% (active)
18,Cc1nc2ccccc2cc1OCc1ccc(F)cc1,-0.6%
19,COc1cccc(C2SCC(=O)N2c2cccc(C)c2)c1OC (configuration not stated),2.3%
20,Cc1c(Cc2ccccc2)c(=O)oc2cc(OCC(N)=O)ccc12,-0.5%
